# Screen size: about 360,000 compounds; about 420 (0.12%) were called active. Rule as the data show it: active = inhibition above about 30%; inconclusive = no clear call, values can overlap the other calls; inactive = below that. Shown is part of a subset that was picked to be rich in actives.
# Biological target: Lethal factor (Bacillus anthracis) (UniProt P15917)
# Test: anthrax lethal factor cleavage blockers – biochemical, multiplex microsphere, MLPCN library, primary screen (AID 588501); also: plate controls were buffer without enzyme for full effect and enzyme alone for no effect
# Conditions: multiplex microsphere protease cleavage assay, LF; at 10 µM; stronger effect = higher value
# Chain of Lethal factor (Bacillus anthracis) (P15917 whole entry, looked up): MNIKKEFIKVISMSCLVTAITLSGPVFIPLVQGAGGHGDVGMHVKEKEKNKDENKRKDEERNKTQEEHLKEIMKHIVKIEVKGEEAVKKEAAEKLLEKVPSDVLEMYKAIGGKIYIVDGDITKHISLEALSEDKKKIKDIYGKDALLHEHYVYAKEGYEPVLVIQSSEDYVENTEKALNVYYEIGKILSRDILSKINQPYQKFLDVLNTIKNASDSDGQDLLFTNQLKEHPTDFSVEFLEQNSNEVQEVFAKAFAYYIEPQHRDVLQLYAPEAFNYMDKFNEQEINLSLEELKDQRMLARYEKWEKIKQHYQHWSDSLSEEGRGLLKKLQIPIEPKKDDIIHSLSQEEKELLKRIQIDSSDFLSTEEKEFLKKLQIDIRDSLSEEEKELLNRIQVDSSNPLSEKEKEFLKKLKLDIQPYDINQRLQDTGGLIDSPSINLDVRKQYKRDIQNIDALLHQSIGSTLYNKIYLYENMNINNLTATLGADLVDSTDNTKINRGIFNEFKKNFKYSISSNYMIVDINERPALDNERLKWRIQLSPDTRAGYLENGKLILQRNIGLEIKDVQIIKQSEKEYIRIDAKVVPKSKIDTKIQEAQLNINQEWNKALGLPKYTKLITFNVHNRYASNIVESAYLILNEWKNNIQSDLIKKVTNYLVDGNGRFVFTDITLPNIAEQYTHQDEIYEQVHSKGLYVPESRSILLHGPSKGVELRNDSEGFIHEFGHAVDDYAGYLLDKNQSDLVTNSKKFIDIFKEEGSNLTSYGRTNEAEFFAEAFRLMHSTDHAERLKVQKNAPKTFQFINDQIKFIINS
row,Compound,inhibition
1,COc1ccc(OCC(=O)NCCc2ccc(S(N)(=O)=O)cc2)cc1,-1.2% (inactive)
2,CNC[C@H]1Oc2c(NC(=O)C3CCCCC3)cccc2C(=O)N([C@H](C)CO)C[C@@H]1C,-2.2% (inactive)
3,Cc1ccc(NS(=O)(=O)c2ccc(-c3coc(C)n3)cc2)c(C)c1,-2% (inactive)
4,COc1ccc(C2=NS(=O)(=O)N(C)C(C(=O)N3CCCCC3)=C2)cc1,-0.5% (inactive)
5,CC(O)CN(Cc1ccc(Cl)cc1)CC(C)O (stereo not drawn),0.1% (inactive)
6,CC(C)[C@@H](NC(=O)OC(C)(C)C)C(=O)NCC1CCC(C(=O)N[C@@H](Cc2ccccc2)C(=O)O)CC1 (stereo partly drawn),9% (inactive)
7,COc1ccc(CCNC(=O)CN(c2ccccc2)S(C)(=O)=O)cc1,3.6% (inactive)
8,CC(=O)OCCN(CCCn1c(-c2ccncc2)nc2ccccc21)c1nc(-c2ccc(C)cc2)cs1,41.1% (active)
9,COc1ccc(-c2nc3ccccc3n2CCC(C)C)cc1OC,0.7% (inactive)
10,COc1ccc(CC(=O)NC(C)c2ccc(Cl)c(Cl)c2)cc1S(=O)(=O)N1CCOCC1 (stereo not drawn),1.2% (inactive)
11,COC(=O)c1ccc2nc(-c3ccc(C)cc3)c(Cc3ccc(OC)cc3C)n2c1,2.1% (inactive)
12,CCc1ccccc1NC(=S)Nc1cc(OC)c(NC(=O)C(C)C)cc1OC,5.6% (inactive)
13,CC(=O)Nc1ccc(NC(=O)c2ccc3c(c2)C(=O)N(c2ccccc2C)C3=O)cc1,0.3% (inactive)
14,COc1cc2c(cc1OC)C(C)N(S(=O)(=O)c1cnc(Cl)c(Cl)c1)CC2 (stereo not drawn),3.2% (inactive)
15,Nc1ncnc2c1cnn2C1CC(O)C(CO)O1 (stereo not drawn),-1.1% (inactive)
16,COc1ccc(NC(=O)c2cn(CCC#N)nc2-c2ccc([N+](=O)[O-])cc2)cc1,-4.4% (inactive)
17,CCCCN(C(=O)c1ccc(S(=O)(=O)N2CCOCC2)cc1)C1CCS(=O)(=O)C1 (stereo not drawn),0.4% (inactive)
18,COc1cc(S(=O)(=O)N2CCN=C2c2ccccc2)ccc1Cl,-0.6% (inactive)
19,Cc1onc(-c2ccccc2Cl)c1C(=O)NCCn1ccc2ccccc21,53.9% (active)
20,COc1cc(NC(=O)CSc2nnc3ccc(-c4ccncc4)nn23)cc(OC)c1,-3.6% (inactive)
21,Cc1cccc(N2CCN(C(C)C(=O)N3CCc4ccccc43)CC2)c1C (stereo not drawn),-6.6% (inactive)
22,COc1ccc(N2CCN(C(=O)c3ccccc3NC(=O)C3=C(C)OCCS3)CC2)cc1,1.2% (inactive)

row,Compound,inhibition
1,COc1ccccc1N1CCN(CC(=O)NC(=O)NCc2ccco2)CC1,2.9% (inactive)
2,CC(C)(C)c1ccc(C(=O)N2CCN(CCNC(=O)C(=O)Nc3ccc(F)cc3)CC2)cc1,-3.8% (inactive)
3,O=C(Nc1cccc(F)c1)NC1CCCc2ccccc21 (stereo not drawn),0.6% (inactive)
4,Cc1ccccc1N1CCN(C2CCCN(C(=O)c3ocnc3C)C2)CC1 (stereo not drawn),-3.3% (inactive)
5,CCN(Cc1ccccc1)C(=O)CCS(=O)(=O)c1ccc2c(c1)oc(=O)n2C,0.5% (inactive)
6,N#CC(Cc1cc2ccccc2n1S(=O)(=O)c1ccccc1)OCc1ccccc1 (stereo not drawn),-10.4% (inactive)
7,COCCn1c(N)c(NCc2ccccc2)c(=O)[nH]c1=O,-3.2% (inactive)
8,CC(=NNC(=S)N1CCCCCC1)c1ccccn1,50% (active)
9,CC(C)OCCCNC(=O)c1ccc(C2SCC(=O)N2Cc2ccco2)cc1 (stereo not drawn),0.6% (inactive)
10,O=C1N[C@@H](Cc2ccccc2)C(=O)N2[C@H]1C[C@]1(Br)c3ccccc3N(S(=O)(=O)c3ccccc3)[C@H]21,-0.3% (inactive)
11,C/C=C/C(=O)Nc1nnc(C(C)C)s1,-0.2% (inactive)
12,Cc1ccc(-c2csc(N3CCN(c4cc5c(cc4Cl)nc(-c4ccncc4)n5CCOCCO)CC3)n2)cc1,-0.9% (inactive)
13,CCC1CCc2c(sc(NC(C)=O)c2C#N)C1 (stereo not drawn),2.5% (inactive)
14,COC(=O)[C@H]1Cc2cnoc2C[C@]1(C)C(=O)O,4.2% (inactive)
15,CN1CCc2nc(SC(C(=O)O)c3ccccc3)c(C#N)c(-c3cccs3)c2C1 (stereo not drawn),-13.7% (inactive)
16,CCN(CC(=O)Nc1ccccc1C(F)(F)F)C(=O)CSCc1c(C)noc1C,2.2% (inactive)
17,CN(Cc1cn(Cc2ccc(C(F)(F)F)cc2)nn1)C1CN(Cc2cn(Cc3ccc(C(F)(F)F)cc3)nn2)S(=O)(=O)C1 (stereo not drawn),-0.1% (inactive)
18,Cc1cccc(N2CCN(C(=O)CCS(=O)(=O)c3ccc4c(c3)NC(=O)C(C)S4)CC2)c1C (stereo not drawn),-3% (inactive)
19,Cn1c(SCC(=O)c2ccccc2)ncc(C(=O)Nc2ccc(F)cc2)c1=O,-1.5% (inactive)
20,COC(c1ccccc1)c1nnc(CCC(=O)N2CCN(CCOc3ccccc3)CC2)o1 (stereo not drawn),0.2% (inactive)
21,O=C(COC(=O)CNC(=O)C1CCCCC1)Nc1cccc(F)c1,-8.5% (inactive)
